From PubChem BioAssay (Tox21)
Inconclusive results are not listed. Activity calls are given as the source filed them. Unless noted, calls follow the shape of the dose curve; as a rule, active = well fitted curve in the direction sought with a large enough effect in the repeat runs; inconclusive = weak or mixed curves; inactive = no such curve, though single readings can be large; an effect the other way counts as inactive or inconclusive.

Assays:
[1] = qHTS assay to identify small molecule agonists of the peroxisome proliferator-activated receptor delta (PPARd) signaling pathway - cell viability counter screen (AID 743211); also: % is scaled to controls: 0 for no effect and ±100 for the full control effect; nearly all actives have a fitted effect of over 55% in size
Summary of the method: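 Read-out: CellTiter-Glo luminescence, 30 min RT, measured in the same wells as the beta-lactamase reporter. Cells: GeneBLAzer PPAR delta UAS-bla HEK293H, 3000 cells/well, compound exposure 17 h at 37C.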

[2] = biological target: Peroxisome proliferator-activated receptor delta (Homo sapiens) (UniProt Q03181); assay: qHTS assay to identify small molecule agonists of the peroxisome proliferator-activated receptor delta (PPARd) signaling pathway (AID 743212; calls by dose curve; also: % is scaled to controls: 0 for no effect and ±100 for the full control effect)
Summary of the method: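 Beta-lactamase reporter read by fluorescence (LiveBLAzer B/G FRET, 2 h, room temperature). Test agents, in DMSO, incubated at 37 C with PPARd-bla HEK293H cells.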

[3] = qHTS assay to identify small molecule antagonists of the peroxisome proliferator-activated receptor delta (PPARd) signaling pathway - cell viability counter screen (AID 743213); also: % is scaled to controls: 0 for no effect and ±100 for the full control effect; nearly all actives have a fitted effect of over 50% in size
Summary of the method: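 HEK293H cells with the PPARd UAS-bla reporter, co-treated 17 h at 37 C with compounds and L165041 (300 nM final), were lysed with CellTiter-Glo. Luminescence indicated viable cell content.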

[4] = qHTS assay to identify small molecule agonists of the farnesoid-X-receptor (FXR) signaling pathway - cell viability counter screen (AID 743218); also: % is scaled to controls: 0 for no effect and ±100 for the full control effect; nearly all actives have a fitted effect of over 45% in size
Summary of the method: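 Same-well cytotoxicity check on FXR-UAS-bla HEK 293T cells: 5 h attachment, 16 h compound at 37 C, CellTiter-Glo luminescence read at room temperature after 30 min.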

[5] = qHTS assay to identify small molecule antagonists of the farnesoid-X-receptor (FXR) signaling pathway - cell viability counter screen (AID 743221; active = well fitted cell-killing curve with a large enough effect in the repeat runs, not every such curve was filed as active; also: % is scaled to controls: 0 for no effect and ±100 for the full control effect; nearly all actives have a fitted effect of over 50% in size)
Summary of the method: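 HEK 293T FXR-bla cells, 5 h pre-incubation; compound + CDCA 50 uM final, 16 h, 37 C; beta-lactamase FRET read first, then CellTiter-Glo luminescence, 30 min RT.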

[6] = qHTS assay to identify small molecule agonists of the vitamin D receptor (VDR) signaling pathway - cell viability counter screen (AID 743224); also: series mostly up to about 63 µM; % is scaled to controls: 0 for no effect and ±100 for the full control effect; nearly all actives have a fitted effect of over 50% in size
Summary of the method: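 Counter screen for cytotoxicity: VDR-bla cells at 2,000 cells/well, 16 h compound exposure, then CellTiter-Glo luminescence after the beta-lactamase measurement.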

[7] = qHTS assay to identify small molecule antagonists of the vitamin D receptor (VDR) signaling pathway - cell viability counter screen (AID 743225); also: % is scaled to controls: 0 for no effect and ±100 for the full control effect; nearly all actives have a fitted effect of over 50% in size
Summary of the method: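 Viability counter screen run in the same wells as the beta-lactamase reporter assay: HEK 293T VDR-UAS-bla cells, 16 h compound exposure at 37C with 3 nM (final) 1-alpha,25-dihydroxyvitamin D3. CellTiter-Glo luminescence, 30 min, room temperature.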

[8] = qHTS assay to identify small molecule agonists of the NFkB signaling pathway (AID 1159509; active = well fitted curve in the direction sought with a large enough effect in the signal ratio in the repeat runs, not every such curve was filed as active; the % refers to the signal ratio; also: series mostly up to about 61 µM; % is scaled to controls: 0 for no effect and ±100 for the full control effect)
Summary of the method: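 Beta-lactamase reporter assay run in quantitative high-throughput format on an NF-kB-responsive ME-180 line, with 5 hr compound treatment and a FRET-based blue/green fluorescence readout.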

[9] = qHTS assay to identify small molecule agonists of the NFkB signaling pathway - cell viability counter screen (AID 1159515; calls by dose curve; also: series mostly up to about 61 µM; % is scaled to controls: 0 for no effect and ±100 for the full control effect; nearly all actives have a fitted effect of over 55% in size)
Summary of the method: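 Counter screen run alongside the NFkB-bla agonist assay: ME-180 reporter cells exposed to compounds for 5 hr, then lysed with CellTiter-Glo in the same wells. Luminescence, read after 30 min, reflects viable cells.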

[10] = qHTS assay to identify small molecule agonists of the endoplasmic reticulum stress response signaling pathway (AID 1159516; active = well fitted activation curve with a large enough effect in the signal ratio in the repeat runs, not every such curve was filed as active; the % refers to the signal ratio; also: % is scaled to controls: 0 for no effect and ±100 for the full control effect)
Summary of the method: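 For this screen, HeLa cells stably carrying beta-lactamase under the ER stress response element received test compounds, positive controls or DMSO for 5 hr at 37 C; B/G FRET substrate was then added and dual-wavelength emission recorded.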

[11] = qHTS assay to identify small molecule agonists of the endoplasmic reticulum stress response signaling pathway - cell viability counter screen (AID 1159517; calls by dose curve)
Summary of the method: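 Cytotoxicity of test compounds toward ESRE-bla HeLa cells was assessed after 5 hr exposure. The luminescent CellTiter-Glo signal was measured 30 min after reagent addition.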

[12] = qHTS assay to identify small molecule antagonists of the retinoid-related orphan receptor gamma (ROR-gamma) signaling pathway - cell viability counter screen (AID 1159520)
Summary of the method: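 Tet-on ROR gamma CHO cells (1,000/well) were plated 4 hr, given compounds in DMSO for 2 hr at 37 C, then induced with 1 uM final doxycycline for 16 hr. Viability was read as ATP by CellTiter-Glo luminescence after 30 min.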

[13] = biological target: Nuclear receptor ROR-gamma (Homo sapiens) (UniProt P51449); assay: qHTS assay to identify small molecule antagonists of the retinoid-related orphan receptor gamma (ROR-gamma) signaling pathway (AID 1159521)
Summary of the method: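 Luminescence readout (ONE-Glo, 30 min RT) after 16 h doxycycline induction; loss of signal scored as antagonism. CHO cells with TET-inducible RORγ and RORE-LUC reporter; compounds added 2 h before 1 uM final doxycycline.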

[14] = qHTS assay to identify small molecule agonists of the AP-1 signaling pathway (AID 1159526; calls by dose curve; also: % is scaled to controls: 0 for no effect and ±100 for the full control effect)
[15] = biological target: Peroxisome proliferator-activated receptor delta (Homo sapiens) (UniProt Q03181); assay: qHTS assay to identify small molecule antagonists of the peroxisome proliferator-activated receptor delta (PPARd) signaling pathway (AID 743215; active = well fitted inhibition curve with a large enough effect in the signal ratio in the repeat runs, not every such curve was filed as active; the % refers to the signal ratio)
Summary of the method: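 Screen format: qHTS, antagonist mode. HEK293H PPARd-bla cells received compound and 300 nM L165041 (final), 17 h, 37 C. Beta-lactamase detected via FRET substrate fluorescence, 2 h, room temperature.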

[16] = biological target: Bile acid receptor (Homo sapiens) (UniProt Q96RI1); assay: qHTS assay to identify small molecule antagonists of the farnesoid-X-receptor (FXR) signaling pathway (AID 743217; active = well fitted inhibition curve with a large enough effect in the signal ratio in the repeat runs, not every such curve was filed as active; the % refers to the signal ratio; also: % is scaled to controls: 0 for no effect and ±100 for the full control effect)
Summary of the method: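 Quantitative HTS, beta-lactamase reporter format: FXR-UAS-bla HEK 293T cells co-treated 16 h at 37 °C with compounds and 50 uM final chenodeoxycholic acid, then read by B/G FRET fluorescence.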

[17] = biological target: Bile acid receptor (Homo sapiens) (UniProt Q96RI1); assay: qHTS assay to identify small molecule agonists of the farnesoid-X-receptor (FXR) signaling pathway (AID 743220; active = well fitted activation curve with a large enough effect in the signal ratio in the repeat runs, not every such curve was filed as active; the % refers to the signal ratio; also: % is scaled to controls: 0 for no effect and ±100 for the full control effect)
Summary of the method: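 FXR-UAS-bla HEK 293T cells carrying a UAS-driven beta-lactamase reporter were plated for 5 h at 37C/5% CO2, then exposed to DMSO-dissolved Tox21 10K compounds for 16 h at 37C. A LiveBLAzer B/G FRET substrate was loaded for 2 h at room temperature before fluorescence reading.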

[18] = biological target: Vitamin D3 receptor (Homo sapiens) (UniProt P11473); assay: qHTS assay to identify small molecule agonists of the vitamin D receptor (VDR) signaling pathway (AID 743222; calls by dose curve; also: % is scaled to controls: 0 for no effect and ±100 for the full control effect)
Summary of the method: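 Using LiveBLAzer B/G FRET detection, agonism was scored in VDR-bla cells exposed overnight (16 h, 37C) to DMSO-dissolved compounds; substrate incubation was 2 h at room temperature.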

[19] = biological target: Vitamin D3 receptor (Homo sapiens) (UniProt P11473); assay: qHTS assay to identify small molecule antagonists of the vitamin D receptor (VDR) signaling pathway (AID 743223; active = well fitted inhibition curve with a large enough effect in the signal ratio in the repeat runs, not every such curve was filed as active; the % refers to the signal ratio; also: % is scaled to controls: 0 for no effect and ±100 for the full control effect)
Summary of the method: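 Beta-lactamase reporter read-out: FRET substrate fluorescence after 2 h at room temperature, following 16 h exposure of VDR-bla cells to test compound plus 3 nM (final) 1alpha,25-dihydroxyvitamin D3 agonist at 37C.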

[20] = qHTS assay to identify small molecule agonists of the AP-1 signaling pathway - cell viability counter screen (AID 1159525; calls by dose curve; also: nearly all actives have a fitted effect of over 55% in size)
Summary of the method: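 Each titration point was normalised to DMSO and tetra n-octyl ammonium bromide controls. The read was Cell Titer Glo luminescence after 30 min at RT, following 5 h compound exposure of ME-180 AP-1-bla cells at 37 °C.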

Bile acid receptor (Homo sapiens), sequence (Q96RI1 whole entry, looked up): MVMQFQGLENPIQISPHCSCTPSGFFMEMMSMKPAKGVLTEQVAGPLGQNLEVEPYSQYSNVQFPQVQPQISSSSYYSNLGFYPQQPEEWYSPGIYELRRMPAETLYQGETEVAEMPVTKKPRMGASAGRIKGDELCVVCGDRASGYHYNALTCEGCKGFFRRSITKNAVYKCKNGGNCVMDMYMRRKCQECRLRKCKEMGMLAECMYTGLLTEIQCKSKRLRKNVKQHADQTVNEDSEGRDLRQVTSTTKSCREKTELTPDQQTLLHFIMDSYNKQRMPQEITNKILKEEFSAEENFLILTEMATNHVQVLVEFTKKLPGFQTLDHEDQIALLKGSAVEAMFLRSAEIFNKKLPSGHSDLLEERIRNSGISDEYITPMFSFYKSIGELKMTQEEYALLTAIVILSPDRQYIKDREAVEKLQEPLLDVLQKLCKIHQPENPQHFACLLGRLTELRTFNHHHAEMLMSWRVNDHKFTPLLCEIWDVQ
Vitamin D3 receptor (Homo sapiens), sequence (P11473 whole entry, looked up): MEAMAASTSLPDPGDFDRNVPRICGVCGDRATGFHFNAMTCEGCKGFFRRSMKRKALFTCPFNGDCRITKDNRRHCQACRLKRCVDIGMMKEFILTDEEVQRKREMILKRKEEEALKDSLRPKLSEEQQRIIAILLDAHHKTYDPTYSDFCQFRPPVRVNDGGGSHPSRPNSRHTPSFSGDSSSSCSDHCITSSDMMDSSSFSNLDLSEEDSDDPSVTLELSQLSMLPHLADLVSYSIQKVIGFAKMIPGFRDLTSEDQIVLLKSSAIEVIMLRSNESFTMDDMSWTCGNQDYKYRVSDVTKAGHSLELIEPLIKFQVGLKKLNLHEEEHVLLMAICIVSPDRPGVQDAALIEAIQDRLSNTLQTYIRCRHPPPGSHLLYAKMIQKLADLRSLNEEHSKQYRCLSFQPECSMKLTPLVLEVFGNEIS
Peroxisome proliferator-activated receptor delta (Homo sapiens), sequence (Q03181 whole entry, looked up): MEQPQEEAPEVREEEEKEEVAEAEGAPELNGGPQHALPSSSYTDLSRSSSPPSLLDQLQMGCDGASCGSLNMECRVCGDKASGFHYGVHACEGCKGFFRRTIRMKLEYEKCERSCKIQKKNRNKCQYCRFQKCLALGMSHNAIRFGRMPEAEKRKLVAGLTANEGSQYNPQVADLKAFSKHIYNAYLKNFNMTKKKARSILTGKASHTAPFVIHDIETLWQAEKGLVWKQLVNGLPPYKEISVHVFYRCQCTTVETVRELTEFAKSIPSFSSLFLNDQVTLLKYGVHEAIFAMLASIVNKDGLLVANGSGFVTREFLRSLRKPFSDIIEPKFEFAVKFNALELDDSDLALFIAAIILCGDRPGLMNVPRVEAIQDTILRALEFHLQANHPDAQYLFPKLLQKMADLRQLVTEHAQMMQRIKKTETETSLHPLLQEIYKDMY

CCC(C)(CCC(C)C)C(=O)[O-].CCC(C)(CCC(C)C)C(=O)[O-].[Zn+2] (configuration not stated)
inactive: outcome [1] | outcome [2] | outcome [3] | Potency [4] | outcome [5] | outcome [6] | outcome [7] | outcome [8] | outcome [9] | outcome [10] | outcome [11] | outcome [12] | outcome [13] | outcome [14]

CCOc1ccc(NC(=O)OC(C)C)cc1OCC
inactive: outcome [1] | outcome [3] | outcome [15] | outcome [16] | Potency [4] | outcome [17] | outcome [5] | outcome [18] | outcome [19] | outcome [6] | outcome [7] | outcome [8] | outcome [9] | outcome [10] | outcome [11] | outcome [12] | outcome [13] | outcome [14]

CCCCCCCC[Si](OCC)(OCC)OCC
inactive: outcome [2] | outcome [3] | outcome [15] | outcome [5] | outcome [18] | outcome [19] | outcome [6] | outcome [7] | outcome [8] | outcome [9] | outcome [10] | outcome [11] | outcome [12] | outcome [13] | outcome [14]

C=CCCCCCCCCCCC
inactive: activity change, negative = cytotoxicity [1] -1.9% [at 5.95 µM] | activation [2] -5.08% [at 5.95 µM] | ratio activity, negative = inhibition [15] 0.24% [at 6.26 µM] | viability change, negative = cytotoxic [4] 33.3% [at 5.95 µM] | activity change, negative = cytotoxicity [5] 11.4% [at 5.95 µM] | activation [18] -2.3% [at 6.01 µM] | activity change, negative = inhibition [19] 4.12% [at 6.95 µM] | activity change, negative = cytotoxicity [6] -9.89% [at 5.95 µM] | viability change, negative = cytotoxic [7] 5.49% [at 6.95 µM] | activation [8] 0.0657% [at 6.95 µM] | activity, negative = cytotoxic [9] -9.69% [at 6.95 µM] | activation [10] -5.43% [at 6.95 µM] | activity change, negative = cytotoxicity [11] -0.545% [at 6.95 µM] | activity, negative = cytotoxicity [12] 3.91% [at 8.39 µM] | viability change, negative = cytotoxic [20] 9.65% [at 6.97 µM] | activation [14] -2.43% [at 6.97 µM]

CC(C)COC(=O)CCCCC(=O)OCC(C)C
inactive: outcome [2] | outcome [3] | outcome [15] | outcome [16] | Potency [4] | outcome [17] | outcome [5] | outcome [18] | outcome [6] | outcome [7] | outcome [8] | outcome [9] | outcome [10] | outcome [11] | outcome [12] | outcome [13] | outcome [14]

O=C1c2ccccc2-c2ccccc21
inactive: outcome [1] | outcome [2] | outcome [3] | outcome [15] | outcome [16] | Potency [4] | outcome [17] | outcome [6] | outcome [7] | outcome [8] | outcome [9] | outcome [10] | outcome [11] | outcome [12] | outcome [13] | outcome [14]

O=c1cc(O)c(Cl)c[nH]1
inactive: outcome [1] | outcome [2] | outcome [3] | outcome [15] | outcome [16] | Potency [4] | outcome [17] | outcome [5] | outcome [19] | outcome [6] | outcome [7] | outcome [8] | outcome [9] | outcome [10] | outcome [11] | outcome [12] | outcome [20] | outcome [14]

Cc1ccccc1C(=O)N1CC/C(=N\OS(=O)(=O)O)c2ccc(Cl)cc21
inactive: outcome [1] | outcome [2] | outcome [3] | Potency [4] | outcome [18] | outcome [6] | outcome [7] | outcome [8] | outcome [9] | outcome [10] | outcome [11] | outcome [12] | outcome [13] | outcome [14]

C=CCOc1c(Br)cc(Br)cc1Br
inactive: outcome [16] | outcome [17] | outcome [18] | outcome [6] | outcome [7] | outcome [8] | outcome [9] | outcome [10] | outcome [11] | outcome [12] | outcome [13] | outcome [20] | outcome [14]

C=C[C@@H](C)CCC=C(C)C
inactive: outcome [1] | outcome [2] | outcome [3] | outcome [15] | outcome [5] | outcome [18] | outcome [19] | outcome [6] | outcome [8] | outcome [9] | outcome [10] | outcome [11] | outcome [12] | outcome [13] | outcome [14]

FC(F)(F)c1ccc(Cl)cc1Cl
inactive: outcome [1] | outcome [3] | Potency [4] | outcome [18] | outcome [19] | outcome [6] | outcome [7] | outcome [8] | outcome [9] | outcome [10] | outcome [11] | outcome [12] | outcome [13] | outcome [14]

C=C(C)C(=O)OC
inactive: outcome [1] | outcome [2] | outcome [3] | outcome [15] | outcome [16] | Potency [4] | outcome [17] | outcome [5] | outcome [6] | outcome [7] | outcome [8] | outcome [9] | outcome [10] | outcome [11] | outcome [12] | outcome [20] | outcome [14]

COCC(=O)Nc1c(I)c(C(=O)NCC(O)CO)c(I)c(C(=O)N(C)CC(O)CO)c1I (configuration not stated)
inactive: outcome [1] | outcome [2] | outcome [3] | outcome [15] | Potency [4] | outcome [5] | outcome [6] | outcome [7] | outcome [8] | outcome [9] | outcome [10] | outcome [11] | outcome [12] | outcome [20] | outcome [14]
